Data taken from PubChem BioAssay (NCI).
Compounds without any hit were thinned out: in the full panel of roughly 83,000, 20% have a hit.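 Growth was measured after 48 h exposure to one concentration of compound in 96-well plates. Values under 10 count as active.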 Values without a mark were called inactive. Active and inactive are the calls of the source.

The compounds below were run on SN12C renal (assay: NCI-60 one-dose screen, 48 h (100 = growth as untreated, 0 = no growth, -100 = all killed)). Conditions: 10 µM unless noted.
Description: Growth inhibition of the SN12C human tumor cell line is measured as a screen for anti-cancer activity. Cells are grown in 96 well plates and exposed to the test compound for 48 hours. Compounds are tested at a single concentration, which is 10^-5 M for most compounds. The reported endpoint is percent growth (GI% or GIPRCNT), where numbers from 0 - 100% represent growth inhibition, and numbers from -100% - 0 represent cell death. For example, a value of 40 represents 60% growth inhibition. A value of 0 means no net growth occurred over the course of the experiment. A value of -40 indicates 40% of cells at the beginning of the experiment died by the end of the experiment. A value of -100 means all cells are dead at the end of the experiment.
NCI-60 Human Tumor Cell Lines Screen was performed using the standard one-dose NCI protocol, which is described in more detail at https://dtp.cancer.gov/discovery_development/nci-60/default.htm.
Compounds with GIPRCNT values below 10 were considered active. Activity score was based on GIPRCNT using the following formula: […]
Score is 0 for GIPRCNT values of 100 or above, 50 for GIPRCNT values of 0, and 100 for GIPRCNT values of -100.

With COc1ccc(-c2nc3sc(-c4ccccc4)cn3n2)cc1 as the compound, how does the growth read?
Its growth is 62.6%.

With COc1ccc(C(Cc2ccccc2)NCCN2CCOCC2)cc1 (stereo not given) as the compound, how does the growth read?
The growth was 99.6%.

Which growth does the source give for [O-][n+]1c2ccccc2[n+]([O-])c2c3ccccc3[nH]c21 here?
Its growth is 81.3%.

For NCCOc1ncccc1/C=C1\c2ccccc2-c2ccc(C(F)F)cc21, which growth is on record?
Its growth is 16.8%.

For O=C(Nc1ccc(I)cc1F)c1cc(I)ccc1O, which growth is on record?
The growth was -10.4% (active).

How did the growth turn out when Cc1cc(N2CCCC2)nc(N(CCCNc2ccnc3cc(Cl)ccc23)Cc2ccccn2)n1 was run?
The growth was 52%.

With CNC(=O)c1cc(-n2ccc3cc(NC(=O)c4ccc(N5CCOCC5)c(C(F)(F)F)c4)ccc32)ccn1 as the compound, how does the growth read?
Its growth is 64.3%.

For Cc1nc(NC(=O)COc2ccc(/C=C3\Cc4ccc(Cl)cc4C3=O)cc2)sc1C, which growth is on record?
Its growth is 103%.

Which growth does the source give for COc1cc(OCc2cccc(-c3ccc(C(O)c4nccs4)cc3)c2C)cc(OC)c1CNCCNC(C)=O (stereo not given) here?
The growth was 98.1%.

With COc1ccc2sc3c(NCCO)nc4ccccc4c3c(=O)c2c1 as the compound, how does the growth read?
The growth was 96.6%.

With Oc1ccc(-c2nc3ccc4[nH]ncc4c3c3c2CCCC3)c2cccnc12 as the compound, how does the growth read?
Its growth is 4.02% (active).

Which growth does the source give for CNCCCC12CCC(c3ccccc31)c1ccccc12 here?
Its growth is 73.4%.

With COc1cc2cc(Oc3ccc(NC(=O)Nc4ccc(F)c(C(F)(F)F)c4)cc3)c(C)nc2cc1OCCN1CCOCC1 as the compound, how does the growth read?
Its growth is 11.6%.

Which growth does the source give for COC(=O)/C=C1\S/C(=N\Nc2ccc([N+](=O)[O-])cc2[N+](=O)[O-])N(C2CCCCC2)C1=O here?
The growth was 21.6%.

C=CCNc1ccc2c3c(cccc13)C(=O)N(N1C(=O)c3cccc4cccc(c34)C1=O)C2=O was tested. Which growth did it give?
Its growth is 101%.

Which growth does the source give for Cn1cc(C(=O)c2nc(-c3cn(C)c4ccc(F)cc34)no2)c2cc(F)ccc21 here?
The growth was 91.9%.

Which growth does the source give for CCC(=O)Nc1ccc(-c2nc(-c3cccc(OC)c3)c(-c3ccnc(Br)c3)[nH]2)cc1 here?
Its growth is 68.3%.

CN(C(=O)NCc1cccc(F)c1Cl)[C@H](COC(=O)Nc1cc2ccccc2cn1)CC(O)CO (stereo not given in full) was tested. Which growth did it give?
Its growth is 86.1%.

How did the growth turn out when O=C(CSc1nc2ccccc2[nH]1)Nc1cccc(Cl)c1 was run?
The growth was 93%.

With O=C(CCc1nnc(-c2c(Cl)cccc2Cl)o1)c1nc2ccccc2[nH]1 as the compound, how does the growth read?
The growth was 61.2%.

With COc1cc(/C=N/NC(=O)c2ccc(C)nc2)cc(OC)c1OC as the compound, how does the growth read?
The growth was 102%.

With Cc1c(C(=O)/C=C/Nc2c(Cl)cc(S(N)(=O)=O)cc2Cl)sc2nc3ccccc3n12 as the compound, how does the growth read?
The growth was 102%.

How did the growth turn out when CCN1C(=O)N(CC)C2Nn3c(s/c(=C4\C(=O)Nc5ccccc54)c3=O)=NC21 (stereo not given) was run?
Its growth is 49.8%.

Oc1c(I)cc(I)cc1CNCCCN(Cc1ccccn1)Cc1ccccn1 was tested. Which growth did it give?
The growth was -50.1% (active).

With Nc1nn(C(=O)Nc2ccc(Cc3ccccc3)cc2)c2ccc(Cl)cc12 as the compound, how does the growth read?
Its growth is 64.2%.

With COc1cc(C(=O)c2cnc(-c3c[nH]c4cccc(C)c34)[nH]2)cc(OC)c1OC as the compound, how does the growth read?
Its growth is 28.1%.

For NCCCNc1nc2ccc(Cl)cc2c2c(=O)c3cc(F)ccc3sc12, which growth is on record?
Its growth is 71%.

Which growth does the source give for O=C(Nc1nc2ccc(F)cc2s1)c1cccnc1Nc1ccc(Cl)cc1Cl here?
The growth was 9.61% (active).

CCOC(=O)CCN(C(=O)Nc1ccccc1)C1CCCCC1 was tested. Which growth did it give?
The growth was 117%.

Which growth does the source give for COc1ccc(-c2cnc3ccccc3n2)cc1 here?
Its growth is 93.7%.

With CCN(CC)CCNc1nc2ccccc2c2c(=O)c3cc(Cl)ccc3sc12 as the compound, how does the growth read?
Its growth is 66.7%.

For CCCCCCN(CCCCCC)c1ccc(/C=C2/SC(=O)NC2=O)c(C)c1, which growth is on record?
The growth was 80.7%.

CN1CCN(c2ccc(-c3ccc4ncc(C#N)c(Nc5ccc(F)c(Cl)c5)c4c3)cn2)CC1 was tested. Which growth did it give?
The growth was 62.5%.

For CS(=O)(=O)Nc1cc(-c2ccc3ncnc(Nc4cccc(Cl)c4F)c3c2)cnc1Cl, which growth is on record?
Its growth is 37.4%.

Which growth does the source give for CCc1ccc(Oc2c(-c3ccc(OCCc4cccc(C(F)(F)F)c4)cc3O)n[nH]c2C(F)(F)F)cc1 here?
Its growth is 19.9%.

C#C[C@]1(O)CC[C@H]2[C@@H]3CC=C4c5sc(Nc6ccccc6)nc5CC[C@]4(C)[C@H]3CC[C@@]21C was tested. Which growth did it give?
The growth was 29.2%.

With O=C(N/N=C/c1c(Cl)cccc1Cl)c1ccc(C(F)(F)F)nc1Nc1cccc(C(F)(F)F)c1 as the compound, how does the growth read?
Its growth is 1.33% (active).

NCCNc1nc2ccccc2c2c(=O)c3cc(F)ccc3sc12 was tested. Which growth did it give?
The growth was 71.1%.

Which growth does the source give for COc1cccc(/C=C2\C=C(c3ccccc3)N(Cc3ccccc3)C2=O)c1 here?
The growth was 43.6%.

Which growth does the source give for CCOC(=O)Nc1ccc(-c2nc(-c3cccc(OCCN4CCOCC4)c3)c(-c3ccnc(Br)c3)[nH]2)cc1 here?
The growth was 59.9%.
